Consider 13 molecules from PubChem BioAssay (NCATS).

“And” between values parts separate entries of the source, which are not always exact repeats. Equal values may be shown once. Records with an inconclusive call do not appear. More than one record can exist for a structure, and the calls need not agree. Unmarked numbers belong to inactive results. The source made the active and inactive calls. The call rests on the fitted dose curve; in most records, active means well fitted inhibition curve with a large enough effect; inconclusive means small, poorly fitted or top-dose-only effect; inactive means flat fitted curve, though single readings scatter.

Assay [1] relates to CRL-7250. The experiment in a line: Cytotoxic Profiling of Annotated Libraries Using Quantitative High-Throughput Screening (AID 1296008). Further: potency means the concentration at half of the fitted maximal effect. On max response: on the % scale 0 is the no-effect control and ±100 the full control effect. To be noted: Five cell lines viability, CellTiter-Glo ATP luminescence, 48-72 h; max response: hits give low values. The method, boiled down: (§1)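 Cytotoxicity was measured as CellTiter-Glo ATP luminescence, read after 10 min at room temperature. Compound treatment of the cells lasted 48 or 72 hr at 37 degrees Celsius in a qHTS format.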
A general note: In ATP-based viability assays light output follows the ATP content of the culture.

In assay [2] the test system is HEK293. The description is as above. The settings on record: Five cell lines viability, CellTiter-Glo ATP luminescence, 48-72 h; max response: hits give low values. The method, boiled down: as §1
Assay [3] deals with HaCat. The assay is described as above. To be noted: Five cell lines viability, CellTiter-Glo ATP luminescence, 48-72 h; max response: hits give low values. In outline: as §1
Assay [4] has as its system KB-3-1. The assay is described as above. To be noted: Five cell lines viability, CellTiter-Glo ATP luminescence, 48-72 h; max response: hits give low values. In outline:
as §1

Assay [5] deals with NIH3T3. The assay is described as above. To be noted: Five cell lines viability, CellTiter-Glo ATP luminescence, 48-72 h; max response: hits give low values. The method, boiled down:
as §1

Assay [6] relates to HACAT. The experiment in a line: qHTS assay to identify novel small-molecules to repurpose for Merkel cell carcinoma treatment (AID 1296009). The settings on record: MCC and control cell lines, CellTiter-Glo viability, 72 h; at 44.8 µM (top of the series) unless noted. The method, boiled down:
(§2)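 After compound transfer in DMSO, plates were kept 72 hr at 37 degree celsius. Luminescent ATP signal from CellTiter-Glo served as viability measure, normalized against DMSO and no-cell controls.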
(In general: In qHTS, concentration-response curves come from the screen itself.)

Assay [7] has as its system MCC-13. The assay is described as above. To be noted: MCC and control cell lines, CellTiter-Glo viability, 72 h; series mostly up to 46 µM. The method, boiled down: as §2
The subject of assay [8] is MCC-26. The description is as above. The settings on record: MCC and control cell lines, CellTiter-Glo viability, 72 h; series mostly up to 46 µM. The method, boiled down: as §2
Assay [9] deals with W2. Description: qHTS profiling for inhibitors of Plasmodium falciparum proliferation (AID 504749).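 Further: 0% = DMSO vehicle and full inhibition = artemisinin control.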 To be noted: P. falciparum in erythrocytes, SYBR Green DNA, 72 h; series mostly up to 28.7 µM. In outline: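 Three-day growth assay of blood-stage parasites in erythrocytes (0.3% parasitemia, 2.5% hematocrit) at 37 C, 5% CO2, quantified by SYBR Green DNA staining after overnight detergent lysis.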

Assay [10] relates to HEK293T. The experiment in a line: qHTS assay to identify novel small-molecules to repurpose for Merkel cell carcinoma treatment (AID 1296009). To be noted: MCC and control cell lines, CellTiter-Glo viability, 72 h; at 44.8 µM (top of the series) unless noted. In outline: as §2
Further: nearly all actives have a fitted effect of over 60% in size.

Take `COc1cc(C(C)=O)ccc1OCCCN1CCC(c2noc3cc(F)ccc23)CC1`: the figures for the max response in assay [1], in [2] and in assay [5] were -1.04%, -12.6% and -2.71%, respectively. For the same molecule, the call in assay [1], in assay [3], in assay [4], in assay [5] and in assay [6] was inactive. The Potency entry in [7] and in assay [8] was “inactive” each time.
Turning to `CC1(C)CCC(C)(C)c2cc(NC(=O)c3ccc(C(=O)O)cc3)ccc21`, the Potency result in assay [9], in assay [7] and in [8] was “inactive” throughout. Moreover, the max response in [1] is 0.132%; in assay [2] it was 2.4%; in assay [3] it was -6.69%; in assay [4] it was 33.6%; in assay [5] it was -2.77%. The molecule was classed as inactive in [2], in assay [3], in assay [5], in assay [6] and in [10].
For `CC(=O)NC[C@H]1CN(c2ccc(N3CCOCC3)c(F)c2)C(=O)O1`, the max response was -4.05% in assay [1]; -2.3% in assay [3]; -15.9% and -9.99% and -3.52% in assay [4]; -16% and 2.14% in assay [5]. The outcome in assay [1], in assay [3] and in assay [6] was inactive. In addition, the Potency in assay [2] is 13.2 µM (active). Besides, the Potency entry in [7] and in assay [8] was “inactive” throughout.
`CC1=C(C(=O)O)N2C(=O)[C@@H](NC(=O)[C@H](N)C3=CCC=CC3)[C@H]2SC1`: the max response in [1] is -13.1%; in assay [2] it was -32.9%; in assay [4], -3.32%. For the same molecule, the outcome in assay [1], in [2], in [3], in [4], in assay [5] and in assay [6] was inactive. In assay [10], the result was inactive. Also, the Potency result in assay [7] and in assay [8] was “inactive” throughout.
Take `COC1=C(OC)C(=O)C(CCCCCCCCCCO)=C(C)C1=O`: the max response in assay [1] was -2.47%; in [3], -8.33%; in assay [4], -4.5% and -1.13%; in assay [5], 4.9%. For the same molecule, the molecule was classed as inactive in assay [1], in assay [3], in assay [5] and in [6]. Besides, in [2], the Potency is 23.7 µM (active). Further, the Potency entry in assay [7] and in assay [8] was “inactive” each time.
For the molecule `CC1=C(C)C(=O)C(C(CCCCCC(=O)O)c2ccccc2)=C(C)C1=O` (centres undefined), in assay [1], the Potency is 5.31 µM (active). Besides, the max response was 0.243% in assay [1]; -12.9% in assay [2]; -5.06% in [3]; 6.39% in assay [4]; 2.25% in assay [5]. Moreover, the molecule was classed as inactive in assay [2], in [3], in [5], in assay [6] and in assay [10]. The Potency result in assay [7] and in assay [8] was “inactive” each time.
Regarding `CCCS(=O)c1ccc2nc(NC(=O)OC)[nH]c2c1` (centres undefined), the results for the Potency in assay [1] and in assay [2] were 21.1 µM (active) and 23.7 µM (active), respectively. Besides, the figures for the max response in [1] and in assay [5] were -27.5% and -29.9%, respectively. Further, the Potency entry in [7] and in [8] was “inactive” in each case.
In the case of `COc1cc2nc(N3CCN(C(=O)C4CCCO4)CC3)nc(N)c2cc1OC` (centres undefined), the max response was -10.4% in [1]; -14.3% and 0.884% in assay [2]; 3.43% and -0.464% in assay [3]; -10.1% and 5.78% in [4]; -4.15% and -2.16% in [5]. Besides, in assay [1], the outcome was inactive. The Potency entry in [7] and in assay [8] was “inactive” each time.
For the molecule `CN(C)[C@@H](CCOc1cccc2ccccc12)c1ccccc1`, the max response in [1] is -9.42%; in assay [3], 4.48%; in assay [5], -1.45% and -13.3%. The call in [1], in [3] and in assay [6] was inactive. For the same molecule, the Potency result in assay [7] and in assay [8] was “inactive” each time.
For the molecule `Clc1ccc(C(Cn2ccnc2)OCc2c(Cl)cccc2Cl)c(Cl)c1` (centres undefined), the max response was -2.52% in [1]; 1.49% in assay [3]; -15.6% and -6.5% and -4.2% in assay [4]; -3.81% and -0.381% in [5]. For the same molecule, the call in assay [1], in assay [3], in assay [5] and in assay [6] was inactive. Further, the Potency in assay [2] is 7.5 µM (active). Moreover, the Potency result in assay [7] and in assay [8] was “inactive” each time.
As to `Cc1ccc(C)c(OCCCC(C)(C)C(=O)O)c1`, the Potency entry in [9], in [7] and in assay [8] was “inactive” each time. Further, the max response was -2.44% in assay [1]; 4.9% and 0.17% in [2]; 3.97% in assay [3]; 8.09% and 8.97% in assay [4]; -1.31% and 0.244% in assay [5]. The molecule was classed as inactive in [1], in assay [3] and in assay [6].
Regarding `O=C(O)CCNC(=O)c1ccc(N=Nc2ccc(O)c(C(=O)O)c2)cc1`, the Potency result in [9], in assay [7] and in assay [8] was “inactive” each time. Further, the max response in [1] was -3.32%; in [2] it was -9.94% and 3.93%; in assay [3], -13.4%. For the same molecule, the result in [1], in assay [3], in assay [5] and in assay [6] was inactive.
Regarding `Cc1nc(-c2ccc(OCC(C)C)c(C#N)c2)sc1C(=O)O`, the max response in assay [1] was 2.28%; in assay [2], -1.16% and -8.21%; in assay [3], 0.712%; in [4], 3.2%; in assay [5], 4.8%. The molecule was classed as inactive in assay [1], in assay [3], in assay [5] and in [6]. Besides, the Potency entry in [7] and in assay [8] was “inactive” throughout.
